Rows were chosen to be rich in hits. Some 0.8% of all compounds tested hit in one or more screens of this group.
FEN1 inh-1 = human FEN1 inhibition. Recombinant FEN1 flap cleavage, fluorescence, 15 min. Potency, µM (titrated, usually from 114 µM), inactives show at the highest dose activity change, negative = inhibition, usual class: inhibitors. 0.35% of 390,000 active; also: potency is read from the fitted curve at half-maximal effect; % is scaled to controls: 0 for no effect and ±100 for the full control effect; nearly all actives have a fitted effect of over 65% in size
Target sequence (P39748 whole entry, looked up): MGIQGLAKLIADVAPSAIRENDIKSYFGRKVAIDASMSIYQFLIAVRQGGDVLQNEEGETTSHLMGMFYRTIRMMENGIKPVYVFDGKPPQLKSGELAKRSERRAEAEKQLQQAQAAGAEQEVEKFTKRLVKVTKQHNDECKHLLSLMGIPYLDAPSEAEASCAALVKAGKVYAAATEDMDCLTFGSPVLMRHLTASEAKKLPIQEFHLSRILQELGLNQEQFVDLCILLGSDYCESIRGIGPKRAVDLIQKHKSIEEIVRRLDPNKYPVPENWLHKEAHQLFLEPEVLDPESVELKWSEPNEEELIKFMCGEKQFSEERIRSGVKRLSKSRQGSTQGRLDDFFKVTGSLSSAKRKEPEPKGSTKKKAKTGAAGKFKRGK
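Quantitative HTS format: each compound was titrated, incubated with 10 nM nuclease for 15 min at room temperature, then challenged with flap substrate at 50 nM final. Signal change over 15 min gave concentration–effect curves.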
APEX1 inh = blocks human APE1 abasic DNA cleavage | P27695 | recombinant APE1, TAMRA/BHQ-2 abasic DNA cleavage fluorescence | Potency, µM (highest dose often 65.8 µM), inactives show at the top dose activity change, negative = inhibition, hits mostly inhibitors | 0.35% of 350,000 active | AID 2517;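 also: potency is read from the fitted curve at half-maximal effect; plate controls were vehicle for no effect and reference inhibitor for full effect; nearly all actives have a fitted effect of over 55% in size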
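Kinetic fluorescence read (525 ex/598 em nm, three reads 60 s apart) of AP-site incision; signal = third minus first read. Enzyme 0.75 nM, dual-labelled THF duplex 50 nM, compound preincubation 15 min RT.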
Tb PGK inh = T. brucei PGK inhibition; P07378; PGK/GAPDH coupled, Kinase-Glo luminescence, 60 min; Potency, µM (highest dose often 57.5 µM), for the others: at the highest dose activity change, negative = inhibition, most hits filed as inhibitors; 0.043% of 380,000 active; also: potency is read from the fitted curve at half-maximal effect; % is scaled to controls: 0 for no effect and ±100 for the full control effect; nearly all actives have a fitted effect of over 60% in size
Target sequence (P07378 whole entry, looked up): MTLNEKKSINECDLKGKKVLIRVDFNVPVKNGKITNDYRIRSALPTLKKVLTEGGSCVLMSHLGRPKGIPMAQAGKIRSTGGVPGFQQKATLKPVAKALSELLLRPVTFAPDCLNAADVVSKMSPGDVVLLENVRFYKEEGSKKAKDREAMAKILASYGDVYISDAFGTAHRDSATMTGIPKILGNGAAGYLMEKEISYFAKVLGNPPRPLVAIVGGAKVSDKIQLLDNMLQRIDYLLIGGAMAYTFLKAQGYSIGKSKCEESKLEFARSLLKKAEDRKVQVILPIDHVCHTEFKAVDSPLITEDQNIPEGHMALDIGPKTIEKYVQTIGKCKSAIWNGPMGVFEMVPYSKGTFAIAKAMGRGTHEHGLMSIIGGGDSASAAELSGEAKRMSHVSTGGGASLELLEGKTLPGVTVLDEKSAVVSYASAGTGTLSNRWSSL
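Luminescent ATP detection (Kinase-Glo Plus) follows a 60-minute room-temperature incubation, with wells lacking PGK as controls. Buffer: 100 mM TEA (pH 7.6), 5 mM MgCl2, 0.01% Tween-20. Coupling enzyme GAPDH (100 nM final) supplies unstable 1,3-BPG in-well.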
Tb PFK inh = T. brucei PFK enzyme inhibition; O15648; T. brucei PFK, ADP-Glo luminescence; Potency, µM (doses to about 57.5 µM), without a hit: at the highest dose activity, negative = inhibition, usual class: inhibitors; 0.17% of 330,000 active; AID 485367;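 also: potency is read from the fitted curve at half-maximal effect; 0% = uninhibited 1x PFK enzyme wells and -100% = no-enzyme wells; nearly all actives have a fitted effect of over 60% in size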
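Compounds were pin-transferred as a titration series up to 57 uM into substrate buffer (0.5 mM F6P, 0.1 mM ATP, pH 8.0), then 1.25 nM PFK was added and reactions ran 45 min before ADP-Glo detection.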
PI4K2A block = blocks human PI4K2A kinase activity | activity change, negative = inhibition, % at 76.9 µM | Q9BTU6 | 0.13% of 420,000 active | purified PI4K2A, ADP-Glo luminescence, 1 h; active compounds read low | AID 1346378; in the data active = activity change below about -50%; inconclusive = mostly about -30% to -49%;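 also: -100% = wells without enzyme as full effect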
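In this quantitative HTS, ADP production by PI4K2A was quantified luminescently after 1 h at ambient temperature; 100 microM adenosine served as plate-quality control.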
TDP1 inh = TDP1 (human) enzyme inhibition. Q9NUW8. recombinant TDP1, AlphaScreen DNA substrate cleavage. Potency, µM (doses to about 130 µM), without a hit: at the top dose activity change, negative = inhibition, hits mostly inhibitors. 0.28% of 350,000 active; also: potency is read from the fitted curve at half-maximal effect; % is scaled to controls: 0 for no effect and ±100 for the full control effect; nearly all actives have a fitted effect of over 40% in size
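E. coli-derived human Tdp1, 1 nM final. Cpd preinc 15 min RT; substrate 15 nM final, 5 min RT; AS bead mix 10 ug/ml final, 10 min RT. Signal loss = tyrosine-FITC cleavage. No-enzyme wells = max signal.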
FEN1 inh-2 = FEN1 inhibition, cherry-pick retest; shares compounds with FEN1 inh-1; FEN1 flap cleavage, TAMRA/BHQ2 fluorogenic DNA substrate; Potency, µM, actives largely listed as inhibitors; 79% of 880 active; AID 720498; also: potency is read from the fitted curve at half-maximal effect; nearly all actives have a fitted effect of over 60% in size
The depositor's hits bear a star; i = inactive; ? = inconclusive; . = no result given; [ ] = remark or other dose. Unless noted, calls follow the shape of the dose curve; as a rule, active = well fitted curve in the direction sought with a large enough effect; inconclusive = small, poorly fitted or top-dose-only effect, or another doubt; inactive = no such curve, though single readings can be large; an effect the other way counts as inactive or inconclusive.

SMILES	FEN1 inh-1	APEX1 inh	Tb PGK inh	Tb PFK inh	PI4K2A block	TDP1 inh	FEN1 inh-2
Cc1c(Cl)cccc1NS(=O)(=O)c1cc2c(cc1F)NC(=O)CC2	.	.	.	.	.	0.3%	.
COc1cc2cc(-c3ccc(O)cc3O)nc(C)c2cc1OC	?	-6.2%	i	-1.2%	-4.4	.	?
O=C1NC(=O)/C(=C/c2ccc(-c3cc(C(=O)O)ccc3Cl)o2)S1	20µM*	-20.1%	?	-2.3%	-2.3	31.6µM*	37.9*
CN1CCN(C(=O)c2cc3cc(F)ccc3[nH]2)CC1	13.0%	13.8%	i	1.0%	4.7	.	.
O=C(NCCCN1CCCC1)c1cc2c(Cl)nc3ccccc3c2s1	39.8µM*	5.7%	4.1%	-1.5%	3.3	-6.9%	37.9*
C[C@@H]1[C@H](c2ccccc2)OCCS(=O)(=O)N1Cc1cccc(Cl)c1	-2.7%	.	.	.	.	.	.
c1ccc(-c2nc(-n3ccnc3)nc(-n3ccnc3)n2)cc1	?	8.6%	-5.3%	2.4%	-14.7	0.0%	42.6*
CN(c1ccccc1)c1ccc(/C=C(\CCC(=O)O)c2nc3ccccc3s2)cc1[N+](=O)[O-]	?	?	?	0.5%	-1.4	5.6%	67.5*
O=C(CSc1nc(-c2ccccc2)nc2ccc(F)cc12)Nc1ccc(C(=O)O)cc1	?	-9.2%	-20.0%	-9.6%	-0.2	.	60.1*
O=C(Nc1ccc2[nH]ccc2c1)c1cc(-c2ccc(Cl)cc2)nc2ccccc12	.	.	.	.	-4.6	.	.
O=C(O)c1sc(C(=O)O)c(-c2ccccc2)c1-c1ccccc1	.	.	i	.	-1.5	.	.
O=C(CSc1nnc(-c2ccco2)o1)c1ccc(F)c(F)c1	6.8%	-7.0%	0.2%	-3.3%	0.3	9.9%	.
CCC(=O)Oc1ccc2c(c1)CC[C@@H]1[C@@H]2CC[C@@]2(C)[C@H]1C[C@@H](OC(=O)CC)[C@@H]2OC(=O)CC	.	.	.	.	2.3	.	.
O=C(CSc1nnc(SCc2ccccc2)s1)N/N=C/c1ccc(C(=O)O)cc1	1.9%	-2.9%	-0.6%	0.1%	-1.4	6.0%	.
COc1ccc(OC)c(CCNC(=O)Cn2nc(C)c3c(C)n(-c4ccc(C)cc4)nc3c2=O)c1	?	-2.4%	-5.2%	-1.5%	3.8	.	?
O=C(NCCCN1CCOCC1)C(=O)N/N=C/c1c(Cl)cccc1Cl	6.4%	-5.1%	2.1%	1.9%	-1.1	-2.5%	.
COc1ccccc1-[n+]1c(C)cc(/C=C2\Sc3ccccc3N2C)cc1C	?	-10.8%	-9.0%	-2.3%	0.7	5.0%	37.9*
O=C(ONC(=O)C1CCCCC1C(=O)NOC(=O)c1ccccc1)c1ccccc1 (configuration not stated)	17.8µM*	.	2.3%	.	-5.7	.	13.5*
COc1ccc(CCNc2c3ccccc3nc3ccccc23)cc1OC	50.1µM*	?	3.9%	12.4%	0.2	1.4%	?
Cc1ccsc1/C=N/NC(=O)C(N)=O	15.8µM*	-1.6%	-0.1%	1.7%	-6.9	1.3%	?
c1nc(NCCCN2CCCCC2)c2cc(-c3ccc4c(c3)OCO4)ccc2n1	.	.	.	.	.	.	33.8*
N#CNC(=O)c1ccc(-n2cccc2/C=C2\NC(=O)N(CC(=O)Nc3ccc(F)cc3)C2=O)cc1	.	.	.	.	.	.	33.8*
CN(C)C(=O)c1ccc(NC(=O)c2cc(-c3ccco3)nc3ccccc23)cc1	?	24.6%	-14.8%	-2.7%	-21.4	2.2%	.
C/C(=N/NC(=O)c1ccco1)c1cccc(NC(=O)c2ccc(C)s2)c1	-6.6%	-3.1%	i	0.5%	2.0	-5.3%	?
COc1ccc(N=Nc2ccc(N)nc2N)cc1	3.0%	7.7%	-6.8%	3.1%	-5.5	8.6%	.
SMILES	FEN1 inh-1	APEX1 inh	Tb PGK inh	Tb PFK inh	PI4K2A block	TDP1 inh	FEN1 inh-2
O=C(Nc1ccncc1)c1cnn2c1NC(=C1CC1)C=C2C(F)F	1.9%	.	.	.	.	.	.
COC(=O)C1=COC(OC2OC(CO)C(O)C(O)C2O)C2C1C=CC2(O)CO (configuration not stated)	-0.8%	7.94µM*	?	-24.7%	2.1	.	?
CN(C)CCCNc1cc(O)c2ncccc2c1	-26.9%	33.5%	7.2%	?	?	2.8%	37.9*
CC(=O)Nc1sc2c(c1-c1cc3ccccc3o1)CCNC2	.	.	.	.	-0.7	.	33.8*
CN(C)CCNc1ncnc2oc(-c3ccccc3)c(-c3ccccc3)c12	?	10.1%	-19.5%	0.4%	-3.9	.	.
Cc1cc2[nH]c3c(c[n+](C)c4ccccc34)c2cc1C	?	4.8%	-3.3%	-1.0%	2.5	-2.6%	3.79*
CNc1ccc2c3c(cccc13)C(=O)N(C)C2=O	?	-28.2%	-9.7%	-6.0%	-0.3	.	?
CC1(C)Cc2c(C#N)c(N3CCN(C(=O)c4ccco4)CC3)nc(-c3ccco3)c2CS1	?	6.7%	-3.6%	-29.1%	?	0.0%	?
CN1/C(=C\C=C2/SC(=S)N(CC(=O)O)C2=O)C(C)(C)c2ccccc21	?	25.1µM*	-28.2%	-15.5%	-19.2	5.4%	84.9*
O=C(O)c1ccccc1NS(=O)(=O)c1ccc(N/N=C/c2cccc(O)c2O)c([N+](=O)[O-])c1	39.8µM*	.	8.91µM*	.	-7.3	.	47.8*
Cc1ccc2oc(=O)c3cc(C(=O)NCCCN4CCCCCC4)sc3c2c1	?	-29.0%	6.1%	-3.4%	4.1	-1.0%	?
C=CCn1c(SCC(=O)Nc2ccccc2OCC)nnc1-c1ccc(C(C)(C)C)cc1	.	.	.	.	4.4	.	.
COc1cc(OC)c(-c2c3cc(O)c(=O)cc-3oc3cc(O)c(O)cc23)cc1OC	50.1µM*	25.1µM*	?	?	-16.6	8.0%	33.8*
COc1ccc(-c2cc(-c3nnc(SCC(=O)Nc4ccc(OCc5ccccc5)cc4)n3N)[nH]n2)cc1	.	.	.	.	9.8	.	.
Cc1ccc(CCNC(=O)Cn2nc(C)c3c(C)n(-c4ccc(C)cc4)nc3c2=O)cc1	7.6%	.	11.4%	.	-3.0	2.8%	.
CCOc1ccc(N(C)c2ccc(/C=C3/SC(=S)NC3=O)cc2)cc1	?	-14.3%	-8.9%	-6.7%	-6.0	5.9%	.
O=C(O)c1ccc2c(c1)C(=O)N(Cc1ccco1)C2=O	-3.1%	32.5%	-2.4%	0.8%	2.1	.	.
O=C(CSc1nnc(SCc2ccccc2Cl)s1)N/N=C/c1c[nH]c2ccccc12	3.2%	1.1%	-3.9%	-10.0%	-0.5	1.9%	.
COc1cccc(-c2nc(N3CCN(C)CC3)c3ccccc3n2)c1O	50.1µM*	?	-1.5%	-2.4%	3.3	-1.4%	37.9*
O=C(NCC(O)CO)c1c(I)c(C(=O)NCC(O)CO)c(I)c(N(CCO)C(=O)CO)c1I (configuration not stated)	.	2.0%[21 µM]	.	.	-5.3	.	.
C/C(=N/NC(=O)c1ccco1)c1cccc(NC(=O)c2ccc(C)o2)c1	-6.7%	15.8%	2.0%	0.1%	6.4	5.3%	.
O=c1c2ccccc2nc2sc(Nc3cccc(N4CCNCC4)c3)nn12	.	.	.	.	.	.	33.8*
NS(=O)(=O)c1ccc(N=Nc2c(O)c(C(=O)O)cc3ccccc23)cc1	?	-6.6%	-7.9%	17.0%	-18.2	2.5%	?
NC(=O)COCCN1CCN(C(c2ccccc2)c2ccc(Cl)cc2)CC1 (configuration not stated)	.	.	.	.	-4.7	.	.
